The structures appear in SMILES notation. About 8,600 (12%) of roughly 69,000 compounds showed an effect of 50% or more. The list comes from a sample in which strong results are over-represented; it also holds similar structures and randomly drawn compounds.

This assay concerns Plasmodium berghei. Description: Screen against P. berghei liver stage (PbLuc), transformed with Luciferase, at 10uM. To be noted: tested at 10 uM. Type of assay: functional, HepG2.
Regarding `Cn1c(CN2CCOC(CNc3cccnn3)C2)nnc1C1CC1` (stereo not given), the INHIBITION is recorded as -16%.

As to `CN(C)C[C@]12COC[C@H]1CN(Cc1ccc3c(c1)OCO3)C2`, the INHIBITION turned out to be 28.5%. `CN(C)C(=O)N1CCC2(CCCN(CCOc3ccccc3)C2)C1` (stereo not given): the INHIBITION was -44.2%.

`CCN(C(=O)Cn1cc(Cl)cn1)c1ccccc1`: the INHIBITION is 4.81%. `CCS(=O)(=O)N1CCCn2nnc(Cn3cccc3)c2C1`: the INHIBITION is given as 36.5%. `Cc1ccc(N2CCCN(C(=O)c3cn(C)c4ccccc34)CC2)nn1`: the INHIBITION was 87.2%. With `Cc1cc(C)c(CNC(=O)N2CCN(c3nccs3)CC2)c(=O)[nH]1`, the INHIBITION is reported as -5.6%.

In the case of `O=C(CCc1ccncc1)NCc1csc(Br)c1`, the INHIBITION is -6.14%. As to `Cc1nc(-c2ccncc2)ncc1C(C)NC(=O)CN1CCCCC1` (stereo not given), the INHIBITION came out at 35.8%. With `CC(=O)N1CC[C@H]2OCC[C@@]2(C(=O)NCCc2ccccn2)C1`, the INHIBITION is reported as 3.81%. As for `Cc1noc(C)c1C(=O)NCc1ccnc(OCC(F)(F)F)c1`, the INHIBITION is given as 63.6%. In the case of `COc1ccc(C2CCCN2C(=O)NCCn2ccnc2)cc1OC` (stereo not given) it was -20.965%; in that of `Cc1cc(C)c(S(=O)(=O)Nc2cccc3c2OCCO3)cc1C(=O)O`, 50%.

`CCCOC(=O)N1CCC(c2nnc(Cn3cccn3)n2C2CC2)CC1`: the INHIBITION is recorded as -35.9%. As to `CN(Cc1ccco1)C(=O)C1CSCN1C(=O)c1cccs1` (stereo not given), the INHIBITION is -31.8%. In the case of `COCC1(Nc2nc(C)nc3c2cnn3C)CCCC1` it was 81.6%. Consider `CCN1CCc2c(sc3c2C(=O)NC(C=Cc2ccco2)N3)C1` (stereo not given), for which the INHIBITION is listed as 49.9%. With `CNC(=O)c1ccc(C2CN(C(=O)COC)CCO2)nc1` (stereo not given), the INHIBITION is -26.8%. With `COc1ccc(CN2CCn3cc(CN4CCN(C)CC4)nc3C2)cc1`, the INHIBITION is listed as 40.4%.

As for `Cc1cccc(N2Cc3c(NC4CCCC4)ncnc3N(C)CC2=O)c1`, the INHIBITION is recorded as 7.66%.

With `COc1ccccc1CN1C(=O)O[C@@H]2CN(S(=O)(=O)N(C)C)C[C@@H]21`, the INHIBITION is listed as 7.97%. `NC(=O)c1cc2c(nc1-c1ccoc1)CCC2`: the INHIBITION is given as 30.3%. For `CN(CCc1ccccn1)C(=O)CCC1CCCN(c2cnccn2)C1` (stereo not given), the INHIBITION was 27.6%.

On to `CN(Cc1cccnc1)C1CC2(CCN(C(=O)c3cnccn3)CC2)C1`, for which the INHIBITION came to 21.7%. With `CC(NC(=O)CCCOc1ccc(F)cc1)c1nnc2n1CCC2` (stereo not given), the INHIBITION is listed as -12.2%. In the case of `CN(C)CCOCC1CN(C(=O)N2CCCC2)Cc2ccnn2C1` (stereo not given) it was 46.6%; in that of `CCSCCNC(=O)c1ccc(S(=O)(=O)N2C[C@H]3C[C@@H]2CN3)cc1`, 9.91%; in that of `Cc1nc(C)n(CC2CCCN2CCOc2ccccc2F)n1` (stereo not given), -83.4%. With `COCC(=O)Nc1nnc2n(Cc3cccc(OC)c3)[nH]c(C)c1-2`, the INHIBITION was -14.8%. In the case of `O=C(c1cnc2c(cnn2C2CCCC2)c1)N1CCCSCC1` it was 36.1%. Take `Cc1ncsc1CCN(C)C(=O)CN1C(=O)OC[C@@H]1c1ccccc1`: the INHIBITION is recorded as 66.5%. As for `Cc1cc(=O)c2ccccc2n1CC1CCCN(C)C1` (stereo not given), the INHIBITION is recorded as -9.92%.

Take `Cc1ccc(OCCCNC(=O)C(C)Sc2nncn2C)cc1` (stereo not given): the INHIBITION turned out to be 50.8%. On to `OC(CN(Cc1ccccc1)Cc1ccncc1)c1cccs1` (stereo not given), for which the INHIBITION is 7.11%. As for `Fc1cc(CCNc2ccc3nccn3n2)c2c(c1)COCO2`, the INHIBITION amounted to 48.2%. As for `COCCCC1CCCCN1S(=O)(=O)c1cccc(C#N)c1` (stereo not given), the INHIBITION is reported as -41.8%. In the case of `O=C(Cn1cnc2sccc2c1=O)NCCc1nnc2ccccn12` it was 46.4%; in that of `Cn1cccc1C(=O)N1CCC2(CCN2c2ncccn2)C1` (stereo not given), 72.2%; in that of `COc1ccc2[nH]c(=O)c(CN(C)CCN3CCCC3)cc2c1`, 63.9%. In the case of `CCC(NC(=O)c1ccoc1)c1ccccc1OCC(=O)N1CCCC1` (stereo not given) it was 29.05%; in that of `O=C(C1CN(CC2CCOCC2)CC12CCOCC2)N1CCCC1` (stereo not given), 29.8%. In the case of `COc1ccccc1CN(CC1CCCO1)C(=O)c1csnn1` (stereo not given) it was 18.4%; in that of `Cc1ccc(N2CCCN(C(=O)c3cccc4c3ccn4C)CC2)nn1`, 38.5%; in that of `Cc1cccc(CN2C[C@@H]3COC[C@]3(CNC(=O)c3ccsc3)C2)n1`, 39.8%. For `Cc1nn(C)c(C)c1OCC(=O)NCC(O)c1ccco1` (stereo not given), the INHIBITION is reported as 40.6%. In the case of `O=C(Nc1cccnc1)C1CN(C(=O)c2ccc3c(c2)OCO3)C1`, the INHIBITION is given as 34.6%. As to `COC[C@@H]1CCC[C@@]12CN(Cc1ccco1)CCO2`, the INHIBITION worked out at -0.813%. In the case of `Cc1nc(CN(C)C2CCN(CCn3cc(C#N)cn3)C2)no1` (stereo not given) it was 53.9%. For the compound `Cc1nc(CNC(=O)c2cc(COc3cccc(F)c3)[nH]n2)n[nH]1`, the INHIBITION stood at 10.1%.

As to `CC(C)(C)NC(=O)CN1CCNCC1`, the INHIBITION is on record as -30%.

For the compound `CC1(C)CN(CC(=O)NCc2ccccc2F)C[C@]1(C)O`, the INHIBITION stood at -2.97%. Take `Cc1c(C(=O)NC2CCCC2)nnn1-c1ccccc1`: the INHIBITION is on record as -133%. Turning to `Cc1ccccc1-c1cncc(C2CCN(C(C)C)CC2)n1`, the INHIBITION was determined as 32.8%.

On to `CC(C)C(NC(=O)NCCNc1ncccn1)c1cccs1` (stereo not given), for which the INHIBITION is recorded as -6.44%. `CC(C)CC(=O)N1CC[C@@H]2CN(Cc3cccnc3)S(=O)(=O)[C@@H]2CC1`: the INHIBITION amounted to 42.1%.

For the compound `O=c1[nH]c(NC2CCCC2)nc2nccc(-c3ccsc3)c12`, the INHIBITION was 61.1%. In the case of `CN(C)C(=O)c1cnc2n1CCN(Cc1ccccc1)C2`, the INHIBITION is reported as 9.67%. `O=C(Nc1cnn(Cc2ccccc2)c1)N1CCN(CCO)CC1`: the INHIBITION was -26.8%. Regarding `COc1ccc2cc(C3CN(C(=O)N(C)C)CCO3)ccc2c1` (stereo not given), the INHIBITION was found to be 85.4%.

`Cc1noc(C)c1CN(Cc1ccccc1)C(C)CN1CCOCC1` (stereo not given): the INHIBITION is reported as 37.4%. For `COc1cccc(-c2ccc(CNC(=O)c3ccc(=O)n(C)c3)cc2)c1`, the INHIBITION came out at 72.3%. Consider `CCc1c(C)sc2nc3n(CCN4CCCCC4)nc(SC)n3c(=O)c12`, for which the INHIBITION was found to be 35.1%. Regarding `CC(C)C(=O)N1CCCC(Cc2cccnc2)C1` (stereo not given), the INHIBITION stood at 16.2%. As for `Cc1nsc2ncc(C(=O)N3CCCC3c3cnn(C)c3)cc12` (stereo not given), the INHIBITION is recorded as 19.2%. For the compound `O=C1[C@@H]2CCN(CC3CCOCC3)C[C@@H]2OCCN1c1ccccc1`, the INHIBITION is -37.8%. In the case of `CN1CCN(C(=O)c2cncc(CC3CCCN(C)C3)c2)CC1` (stereo not given), the INHIBITION was 37%.

Consider `CC(C)CNC(=O)c1cn(C(C)C)cc2c(=O)[nH]nc1-2`, for which the INHIBITION is 36.8%.

`CCc1cnc(N2CC[C@H]3[C@@H]2CCC(=O)N3CC2CCOCC2)nc1`: the INHIBITION was 51.2%. In the case of `CCc1nc(CN2CCN(C(=O)c3csnn3)CC2)cs1` it was 10.2%; in that of `Fc1ccc(CC2CCN(Cc3nccs3)CC2)cc1`, 38.7%.
